Out of some 300,000 compounds screened, about 2,300 (0.77%) were called active. The full list was thinned out, with actives kept by preference. Unmarked numbers belong to inactive results.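 The calls were made as follows: active = more than half of replicate wells show activity change below -50%, luminescence cut by over half; inconclusive = some wells, but at most half, below -50%; inactive = no replicate well below -50%.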

The nature of the assay: HSF1 inhibitors in luciferase reporter cells, primary screen, cell-based, NIH3T3, luminescence (AID 2098).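 Also: luciferase reports HSF-1 transcriptional activity via heat shock element; 0% = median of DMSO wells and -100% = zero luminescence signal.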 The following applies: NIH3T3-HGL HSE-luciferase, MG132-induced, luminescence 8 h; hits give low values; screened at 7.5 µM (by protocol). On the technique in general: Reporter assays use an easily measured gene product as a stand-in for the process of interest.
As to `CC1COc2ccccc2N1C(=O)c1cccnc1Cl` (stereo not given), the activity change, negative = inhibition was -2.12%. The value for `COc1ccc(-c2ccc3nnc(SCC(=O)Nc4ccc(NC(C)=O)cc4)n3n2)cc1` was -1.23%; that for `O=C(Cc1ccc(Cl)cc1)NC1CCS(=O)(=O)C1` (stereo not given) was 0.993%.

On to `Cc1ccc(NC(=O)/C(=C/c2ccc([N+](=O)[O-])cc2)NC(=O)c2ccccc2)cc1`, for which the activity change, negative = inhibition is -1.77%. In the case of `Cc1cccc(C(=O)NCc2nnc(SC(C)C(=O)Nc3nnc(C)s3)n2C)c1` (stereo not given), the activity change, negative = inhibition was -1.96%.

For the compound `Oc1ccc(/C=N/Nc2ccc(C(F)(F)F)cn2)cc1O`, the activity change, negative = inhibition is -78.4% (active). The value for `O=C1/C(=C\c2ccc(O)cc2)CCC1CNc1ccc(Cl)cc1` (stereo not given) was -5.88%; that for `CCOc1ccc(N(CC(=O)NC2CCCCCC2)S(=O)(=O)c2c(C)[nH]c(=O)[nH]c2=O)cc1` was -0.37%.

For the compound `CCCCN1C(N)=NC[C@@H]1CC1CCCCC1`, the activity change, negative = inhibition is -7.88%. The value for `COc1ccccc1CNS(=O)(=O)c1cc2c3c(c1)CCC(=O)N3CCC2` was -0.185%. In the case of `COc1ccc(Nc2cc(Cl)ccc2C(=O)O)cn1`, the activity change, negative = inhibition is 0.861%. For `CC1CCN(c2c(NCc3ccc(C(=O)NCc4ccccc4)cc3)c(=O)c2=O)CC1`, the activity change, negative = inhibition was -69.2% (active).

Regarding `COc1ccc(CC(=O)OC(C)C(=O)Nc2ccc(S(N)(=O)=O)cc2)cc1` (stereo not given), the activity change, negative = inhibition is -3.68%.

Turning to `Cc1ccc(S(=O)(=O)CC(=O)Nc2nnc(C)s2)cc1`, the activity change, negative = inhibition was -2.63%.

With `Cc1ccc(C(=O)NN(CCC#N)C2=NS(=O)(=O)c3ccccc32)cc1`, the activity change, negative = inhibition is -53.5% (active). In the case of `O=C(COC(=O)c1cccs1)Nc1ccccc1Cl` it was 4.76%; in that of `O=C(COc1ccccc1F)Nc1nc(-c2ccccn2)cs1`, -13.1%. In the case of `COc1ccc(C(=O)OCC(=O)NCCCc2ccccc2)cc1OC` it was -6.5%; in that of `c1ccc(C[C@H]2CNCCN2CCC23CC4CC(CC(C4)C2)C3)cc1`, 0.124%; in that of `Cn1c(=N)n(CC(O)c2ccccc2)c2ccccc21` (stereo not given), -64.8% (active).

As for `COc1ccc(/C=N/NC(=O)Nc2ccc3nsnc3c2)c(OC)c1`, the activity change, negative = inhibition was 15.1%. In the case of `C/C(=C/C(=O)N1CCN(C)CC1)C(=O)O` it was -83.7% (active); in that of `COc1ccc(S(=O)(=O)N(C)CC(=O)N2CCCC2)cc1`, 0.377%.

`COc1ccc(OC)c(S(=O)(=O)N2CCCC(C(=O)N3CCC(C(N)=O)CC3)C2)c1` (stereo not given): the activity change, negative = inhibition is -0.699%. In the case of `CCCOc1ccc(Cl)cc1Nc1nc(NCCO)nc(N2CCCC2)n1` it was 1.49%.

For the origin of these results see PubChem BioAssay AID2098 (Broad Institute, 2009).
